# Measured values as given in PubChem BioAssay (EPA / NIEHS).
# Calls of active or inactive are those of the source. The calls were made as follows: active = hit-call score of the fitted dose curve at least 0.9, where 1 is the maximum; inactive = score below 0.9.
# Experiments:
# [1] = read-out: Monokine induced gamma interferon (MIG), CXCL9 (gene 4283); experiment: BSK_KF3CT_MIG: BioMAP Diversity Plus: KF3CT Assay for Monokine induced gamma interferon (MIG) Biomarker Activity (AID 2284248); settings: primary human keratinocytes with fibroblasts
# Experimental: BSK_KF3CT is a cell-based, multiplexed-readout assay that uses keratinocytes and foreskin fibroblasts, a human skin primary cell co-culture, with measurements taken at 24 hours after chemical dosing in a 96-well plate.BSK_KF3CT_MIG is an assay component measured in the BSK_KF3CT assay. It measures MIG antibody related to regulation of gene expression using ELISA technology.Data from the assay component BSK_KF3CT_MIG was analyzed at the endpoint, BSK_KF3CT_MIG, in the positive analysis fitting direction relative to DMSO as the negative control and baseline of activity. Using a type of binding reporter, gain or loss-of-signal activity can be used to understand protein changes. To generalize the intended target to other relatable targets, this assay endpoint is annotated to the 'cytokine' intended target family, where the subfamily is 'chemotactic factor'.
# The levels of cell surface (or secreted, indicated by the prefix "s") biomarker endpoints were measured by ELISA. Overt cytotoxicity to cells in confluent adherent cultures (all systems other than the BT system) was assessed by measuring total protein levels using sulforhodamine B (SRB) staining in parallel cultures at the time of biomarker measurements, indicated as SRB endpoints. For proliferation assays for adherent cell types, individual cell types are cultured at sub-confluence and relative cell numbers quantified by SRB staining at time points optimized for each system (48 h: 3C and CASM3C systems; 72 h: BT and HDF3CGF systems; 96 h: SAg system). SRB was performed by staining cells with 0.1% SRB after fixation with 10% TCA and reading wells at 560 nm.Viability and proliferation of PBMC (T cells) was quantified by Alamar Blue reduction for the SAg and BT systems. […] Then, Alamar Blue (20 uL/well) (Invitrogen, Cat DAL1100) was added for 6 h, and the plates were read with a fluorescence microplate reader at 546/580 nm (excitation/emission). […] Plates were read after 6 h.
# [2] = read-out: Collagen I, COL1A1 (gene 1277); experiment: BSK_hDFCGF_CollagenI: BioMAP Diversity Plus: hDFCGF Assay for Collagen I Biomarker Activity (AID 2284250); settings: primary human foreskin fibroblasts
# Summary of the method: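 ELISA read-out of Collagen I in human dermal foreskin fibroblast cultures, 24 h after dosing. Gain of signal versus DMSO vehicle defines activity.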
# [3] = read-out: Interleukin 17F (IL17F), IL17F (gene 112744); experiment: BSK_BT_xIL17F: BioMAP Diversity Plus: BT Assay for Interleukin 17F (IL17F) Biomarker Activity (AID 2284243); settings: primary human B cells with PBMC
# Summary of the method: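 Compound was added to co-cultures of human B cells and PBMC. After 24 hours, IL-17F released into the medium was measured with LumineX xMAP technology. Responses were then fitted upward relative to DMSO.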
# [4] = read-out: Actin alpha 1 (ACTA1), ACTA1 (gene 58); experiment: BSK_MyoF_ACTA1: BioMAP Diversity Plus: MyoF Assay for Actin alpha 1 (ACTA1) Biomarker Activity (AID 2284244); settings: primary human lung fibroblasts
# Summary of the method: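 ELISA read-out of a-SMA in primary human lung fibroblast cultures, 24 h post-dosing. Activity scored in the positive direction versus DMSO baseline.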
# [5] = read-out: Interleukin 2 (IL2), IL2 (gene 3558); experiment: BSK_BT_xIL2: BioMAP Diversity Plus: BT Assay for Interleukin 2 (IL2) Biomarker Activity (AID 2284245); settings: primary human B cells with PBMC
# Summary of the method: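 Readout: supernatant IL-2 via Luminex xMAP after 24 h chemical dosing of a B cell/PBMC primary human co-culture. DMSO serves as negative control and baseline; increases in signal were fitted.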
# [6] = read-out: Basic fibroblast growth factor (bFGF), FGF2 (gene 2247); experiment: BSK_MyoF_bFGF: BioMAP Diversity Plus: MyoF Assay for Basic fibroblast growth factor (bFGF) Biomarker Activity (AID 2284246); settings: primary human lung fibroblasts
# Summary of the method: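 Primary human lung fibroblast culture, 24 h compound exposure; ELISA read-out of bFGF. Positive-direction fit vs DMSO baseline. Cytotoxicity: SRB stain (0.1% SRB, 10% TCA fixation, 560 nm) in parallel wells.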
# [7] = read-out: Collagen IV, COL4A1 (gene 1282); experiment: BSK_MyoF_CollagenIV: BioMAP Diversity Plus: MyoF Assay for Collagen IV Biomarker Activity (AID 2284247); settings: primary human lung fibroblasts
# Summary of the method: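 ELISA read-out of Collagen IV in lung fibroblast cultures, 24 h post-dosing; gain of signal relative to DMSO vehicle baseline defines activity.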
smiles,measurement,setting,value
O=C(Cc1ccccc1)OCCc1ccccc1,outcome,[1],inactive
same,outcome,[2],inactive
Nc1ccc(N)cc1,outcome,[3],inactive
same,outcome,[4],inactive
same,outcome,[5],inactive
same,outcome,[6],inactive
same,outcome,[7],inactive
OCCCCO,outcome,[1],inactive
same,outcome,[2],inactive
COCC(=O)N(c1c(C)cccc1C)[C@H](C)C(=O)OC,outcome,[3],inactive
same,outcome,[4],inactive
same,outcome,[5],inactive
same,outcome,[6],inactive
same,outcome,[7],inactive
Cc1ccc(OP(=O)(Oc2ccc(C)cc2C)Oc2ccc(C)cc2C)c(C)c1,AC50,[3],24.9 µM (active)
same,outcome,[4],inactive
same,AC50,[5],12 µM (active)
same,outcome,[6],inactive
same,outcome,[7],inactive
CC(C)(COCC1CO1)COCC1CO1 (stereo unspecified),AC50,[3],24.5 µM (active)
same,outcome,[4],inactive
same,outcome,[5],inactive
same,outcome,[6],inactive
same,outcome,[7],inactive
O=C1C=CC(=O)c2ccccc21,AC50,[3],0.61 µM (active)
same,AC50,[4],4.42 µM (active)
same,AC50,[5],0.714 µM (active)
same,AC50,[6],4.17 µM (active)
same,AC50,[7],2.56 µM (active)
O=[N+]([O-])c1cccc2ccccc12,outcome,[3],inactive
same,outcome,[4],inactive
same,outcome,[5],inactive
same,outcome,[6],inactive
same,outcome,[7],inactive
CCCCOC(=O)COC(=O)c1ccccc1C(=O)OCCCC,outcome,[1],inactive
same,outcome,[2],inactive
CCOP(=S)(OCC)OP(=S)(OCC)OCC,outcome,[3],inactive
same,outcome,[4],inactive
same,outcome,[5],inactive
same,outcome,[6],inactive
same,outcome,[7],inactive
Cc1ccc2nc3sc(=O)sc3nc2c1,outcome,[3],inactive
same,outcome,[4],inactive
same,outcome,[5],inactive
same,outcome,[6],inactive
same,outcome,[7],inactive
Cc1ccccc1OP(=O)(Oc1ccccc1)Oc1ccccc1,outcome,[3],inactive
same,AC50,[4],20 µM (active)
same,outcome,[5],inactive
same,outcome,[6],inactive
same,outcome,[7],inactive
CCCCCCCCCCCCN(C)C,outcome,[3],inactive
same,outcome,[4],inactive
same,outcome,[5],inactive
same,outcome,[6],inactive
same,outcome,[7],inactive
O=C(CCl)NCO,outcome,[3],inactive
same,outcome,[4],inactive
same,outcome,[5],inactive
same,outcome,[6],inactive
same,outcome,[7],inactive
